# Results reported in the supplement of paper PMC6555819.
# Tested on: VDR:RXRa (NR concentration 270 nM, RXRa partner concentration 90 nM)
# Assay: PBM binding z-score (relative to random genomic background probes); higher = stronger binding; sequences stand for … in GC…GCGATTGACAGCGTAGAATGAAGG
# Procedure: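 Protein-binding microarray (Agilent 4x180K custom design, double-stranded 60-nt probes: 5' GC cap, 34-nt variable region, 24-nt constant primer region; full probe sequence given). Purified or IVT nuclear receptor:RXRα heterodimers (3:1 NR:RXRα, mostly 270:90 nM) or homodimers were incubated for 1 h in PBS with 2% milk and no ligand, then detected with Alexa488 antibodies. Fluorescence from o1-orientation probes (~5 replicates averaged) was converted to z-scores against 500 random hg19 background probes. Variable regions are seed direct-repeat (DR0–DR5) sites, all their single-nucleotide variants and half-site ablations.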
row,Sequence,PBM binding z-score
1,ACAGACAGGTGAGTGAACGTAACTCAGCTGGACG,-0.318
2,CCGACTGGGCCATAAGGTTACCATAAGCCAGCCC,0.0236
3,GATACAGGGTAAGCTAGAGGCCAGAGTATGGAAA,-0.409
4,CCTACTGGGCCACGCAAGGTCATTGATTCAGTGA,3.62
5,TCCTGTAGATCAACAGGAGGTTAAGAAAGATCGA,0.266
6,GCGACTGGGGCAACGCAGGTTACCATAAGGTTGG,-0.0248
7,ACATACAGGTGATGAAGGTAACTCAGGCTATCAT,0.555
8,TAGCCTAGGTCAGATCGGTCCAGTATACGCTATA,2.18
9,CCTAGTTGGTCAGGAGATCACACACCGGATATGA,0.242
10,CCTGCTAGGTCATCGTCAGCTAATCTACAGTATG,1.87
11,CTTAGCAGGCCAGGGTCACTCAAGCATTTCGCTT,2.67
12,CCTACTGGGCCACGAATGGTCATTGATTCAGTGA,-0.558
13,TCATAAAGGTAAACAGGTGAAAGTCCGTAAGTTA,1.64
14,TAGCCTAGATCATGCGGGCCAGTATAGTGTCGGC,-1.11
15,TCTAGTTGGTCAAGGAGGTCACACACGACGGGTA,5.23
16,ACTATTAGTTGACTTAGTGCAACCGATACGACGC,0.264
17,ATCTCTAGGTAACCAAGCTCAGTGAATGCCGAAC,-0.169
18,TCCTGTAGATCAAAGGTTAAGAAAGCCGAAGCCT,1.44
19,ATCGAAAGGTCGAGGGTGAGTATACCCACCCGAA,2.68
20,ATATGTAGGTTAAGGGTCATCCAGGTTGGTTCGC,5.91

row,Sequence,PBM binding z-score
1,ACAGACAAGTGAGTGAAGGTAACTCAGCTGGACG,-0.435
2,CTTTACGGGTCACTGACAGGTTATAGCATTTGGA,3.94
3,ATCCAAAGGTCGAAGGTGAGTATACCCACCCGAA,3.15
4,GCTCGGAGGTCAAGGTCAGAGCTTTGTCCGTAGA,5.06
5,TCTAGCAGGCCAGATGGTCACTCAAGAGGTACGG,-0.443
6,CCTAGGAGGACAACAGGAGGTCAGAGCTGCCAGA,2.09
7,CTCGAAAGGTCGGTTGGGGTGAGTATACGGATAA,3.24
8,GCTATTAGTTGAAACGGCAACCGAATGATTCTCG,-0.413
9,CAGCCTAGGTCAGGGCCAGTTTAGGAGGAACGTT,0.723
10,CGTCAAAGTTCAAGGTAACGTACCAGAAAGCAGC,3.87
11,GGAAAGAGGGCAAGTTGATAGCAGAGTTTGATGG,1.24
12,ACAAGCAGGCCAAGGGTCACTCAAGATTAGTCCG,2.94
13,TTGAGTAGGTTAGTCGGGGCATTCAGCCAACATA,2.47
14,CCTTACGGGTCACTGACAGGGTATAGCATTTGGA,3.15
15,GCAGACAGATGAAACGCAGGTAACTCAGGGTGGC,-0.643
16,GCATATAGGTAATACAAGGTAAAAGTCCGATTGT,0.085
17,TCTGCTAGGTCAGCGATGGTCAGCTAATCTGCTA,0.126
18,ATCGAAAGGTCGTGAGGAGAGTATACAGAAAGGC,3.11
19,ACTATTCGTTGACTTAGGGCAACCGATACGACGC,0.325
20,AGAACGAGGGCACGCTAAGTTGATAGCAGAGTAG,1.65
